PubChem BioAssay
Active and inactive are the calls of the source. How the calls were made is not given here.

These molecules were tested against Lethal factor (Bacillus anthracis) (UniProt P15917) (assay: Lethal factor protease inhibitors, Bacillus anthracis, multiplex microsphere cleavage assay, validation set (AID 588461)). Conditions: flow cytometry, at 10 µM, hits give high values.
Sequence of Lethal factor (Bacillus anthracis) (P15917 whole entry, looked up): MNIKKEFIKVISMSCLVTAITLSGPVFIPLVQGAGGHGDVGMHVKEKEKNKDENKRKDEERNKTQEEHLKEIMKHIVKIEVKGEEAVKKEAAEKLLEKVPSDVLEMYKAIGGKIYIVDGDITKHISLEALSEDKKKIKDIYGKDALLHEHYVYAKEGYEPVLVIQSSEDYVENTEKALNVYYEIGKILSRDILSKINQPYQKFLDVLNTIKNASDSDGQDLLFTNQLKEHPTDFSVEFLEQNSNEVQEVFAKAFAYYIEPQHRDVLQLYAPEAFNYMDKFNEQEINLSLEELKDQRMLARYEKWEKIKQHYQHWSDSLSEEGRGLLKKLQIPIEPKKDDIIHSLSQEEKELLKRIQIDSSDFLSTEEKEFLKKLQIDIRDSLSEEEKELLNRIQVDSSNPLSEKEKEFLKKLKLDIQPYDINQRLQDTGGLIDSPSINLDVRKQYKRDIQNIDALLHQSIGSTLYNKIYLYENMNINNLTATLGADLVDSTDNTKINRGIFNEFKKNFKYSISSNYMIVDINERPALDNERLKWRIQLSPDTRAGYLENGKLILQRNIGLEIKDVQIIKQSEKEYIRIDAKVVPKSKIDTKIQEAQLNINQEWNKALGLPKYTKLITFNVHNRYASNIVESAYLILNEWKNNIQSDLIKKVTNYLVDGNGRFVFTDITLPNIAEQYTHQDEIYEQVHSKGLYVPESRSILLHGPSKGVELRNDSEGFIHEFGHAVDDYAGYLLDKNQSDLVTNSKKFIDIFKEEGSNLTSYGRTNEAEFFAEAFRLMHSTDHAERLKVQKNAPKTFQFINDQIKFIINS
In the case of `CCn1c(=N)c(C(=O)NC)cc2c(=O)n3cccc(C)c3nc21`, the inhibition is reported as 5.6% (inactive). In the case of `CCOC(=O)c1oc2cc(OCC(N)=O)ccc2c(=O)c1-c1ccc(OC)c(OC)c1`, the inhibition is reported as 1.9% (inactive). With `CC1=CC2(O)OCCN(CCO)C2=CC1=O` (centres undefined) the inhibition was 2.5% (inactive). In the case of `COc1ccc2[nH]cc(C3N4CC5(C)CN3CC(C)(C4)C5=O)c2c1` (centres undefined), the inhibition is reported as 4.1% (inactive). `CC(=O)N1CC23C=CC(CC2CC12CCCCCC2)O3` (centres undefined) was tested, and the inhibition was 1.3% (inactive). With `Cc1ccc(OCCCCn2ccnc2C)c(C)c1` the inhibition was -1.6% (inactive). With `CC1(C)CC(=O)C(C2=NC(C)(C)Cc3ccccc32)=C(O)C1` the inhibition was -0.4% (inactive). In the case of `COC(=O)c1[nH]c2ccc(C)cc2c1NC(=O)CN1CCc2cc(OC)c(OC)cc2C1`, the inhibition is reported as 2.1% (inactive). With `O=C(O)C1CSC(c2ccco2)N1` (centres undefined) the inhibition was -0.8% (inactive). In the case of `COc1cc(C=NCC2OCCc3ccccc32)cc(OC)c1` (centres undefined), the inhibition is reported as 3.3% (inactive). In the case of `COc1ccc(-c2cc(=Nc3ccc(C)cc3)c3ccccc3o2)cc1`, the inhibition is reported as 2.9% (inactive). With `NC(N)=N/N=C/c1cccc(Cl)c1Cl` the inhibition was -3.3% (inactive). For `Cc1oc2c(O)c(O)ccc2c(=O)c1-c1ccccc1`, the inhibition was 2% (inactive). With `O=c1[nH]c(Cc2ccccc2)nc2c1oc1ccccc12` the inhibition was 8.7% (inactive). `COc1ccc2c(c1O)Cc1ccccc1C2=O` was tested, and the inhibition was -3.9% (inactive). With `Cc1oncc1C(=O)Nc1ccc(C(F)(F)F)cc1` the inhibition was 2.2% (inactive). In the case of `CC(=O)OCC(=O)[C@@]1(O)[C@H](C)C[C@H]2[C@@H]3CCC4=CC(=O)C=C[C@]4(C)[C@@]3(F)[C@@H](O)C[C@@]21C`, the inhibition is reported as 6.7% (inactive). With `COC(=O)c1cc(OC)c(OC)cc1NC(=O)CN1C(=O)c2ccccc2C1=O` the inhibition was -5.5% (inactive). For `CC(=O)OC[C@H]1O[C@@H](n2ncc(=O)[nH]c2=O)[C@H](OC(C)=O)[C@@H]1OC(C)=O`, the inhibition was 3.7% (inactive). `COC(=O)c1ccc(NC(=O)C23CCC(C)(C(=O)O2)C3(C)C)cc1` (centres undefined) was tested, and the inhibition was 2.4% (inactive). For `CC(=O)c1cn(C)c(=O)[nH]c1=O`, the inhibition was -0.5% (inactive). `CCN(CC)CCN1C(=O)C(=O)/C(=C(/O)c2c(C)[nH]c(C(=O)OC)c2C)C1c1cccnc1` (centres undefined) was tested, and the inhibition was -4.4% (inactive). In the case of `COc1ccccc1C(O)c1nccn1C` (centres undefined), the inhibition is reported as 0.4% (inactive). For `CC12CCC(C(=O)NCc3ccccn3)(OC1=O)C2(C)C` (centres undefined), the inhibition was 3% (inactive). `COc1cc(OC)c2c(C)c(Cl)c(=O)oc2c1` was tested, and the inhibition was -3.3% (inactive). `O=C(Nc1cccc(Cl)c1)N1CCN2C(=O)c3ccccc3C12c1ccccc1` (centres undefined) was tested, and the inhibition was -4.4% (inactive). `CC(C)OC(=O)CC12CN3CN(C1)CC(CC(=O)OC(C)C)(C3)C2=O` was tested, and the inhibition was 6.1% (inactive). In the case of `Cn1c(SCC(=O)c2ccccc2)nnc1-c1ccncc1`, the inhibition is reported as 3.4% (inactive). For `Cc1cc(=O)c2c(O)c(O)ccc2o1`, the inhibition was -0.2% (inactive). In the case of `Cc1ccsc1/C=C/C1=NCCCN1C`, the inhibition is reported as -3.7% (inactive). With `O=C(N/C(=C/C=C\c1ccccc1)C(=O)N1CCOCC1)c1ccc(Br)cc1` the inhibition was -3.6% (inactive). For `CC1=CC(=O)c2ccccc2C1=O`, the inhibition was 6.7% (inactive). For `CSCCC(NC(C)=O)C(=O)Oc1ccc2c3c(c(=O)oc2c1)CCCC3` (centres undefined), the inhibition was -1.8% (inactive). In the case of `CNc1nc(N(C)C)nc(N(C)C)n1`, the inhibition is reported as -1.7% (inactive). For `COc1ccc(/C=C\C(=O)c2c(O)ccc3c(C)cc(=O)oc23)cc1OC`, the inhibition was -2.9% (inactive). `O=C1c2ccccc2C2(c3ccccc3)NCCN12` (centres undefined) was tested, and the inhibition was 8.5% (inactive). `O=c1cc(-c2ccccc2)oc2cc(OCc3ccccc3)cc(O)c12` was tested, and the inhibition was -4.8% (inactive). For `COC1(C)CC2C(CC1OC(=O)c1cc([N+](=O)[O-])cc([N+](=O)[O-])c1)C2(C)C` (centres undefined), the inhibition was -5.5% (inactive). For `O=C1[C@@H]2[C@H](Cc3ccc(O)cc3)N[C@]3(C(=O)Nc4ccccc43)[C@@H]2C(=O)N1c1ccc(F)cc1`, the inhibition was -2.6% (inactive).
